# The supplement of paper PMC6555819
# What was measured:
# Test in all cases: PBM binding z-score (relative to random genomic background probes); higher = stronger binding; sequences stand for … in GC…GCGATTGACAGCGTAGAATGAAGG
# [1] = tested on: PPARg:RXRa DBDmut IVT, anti-RXR (DBD mutation: RXRa K156A/R161A, NR concentration 270 nM, RXRa partner concentration 90 nM)
# In short: (§1)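 Probes were double-stranded and carried 34-nt variable regions with direct-repeat seeds, single-nucleotide variants, half-site ablations and random human genomic background sequences, printed on custom Agilent 4×180K protein-binding microarrays. Arrays were incubated 1 h with ligand-free nuclear receptor dimers in PBS pH 7.4, 2% milk, 0.02% Triton X-100, 1 mM DTT, 0.2 mg/mL BSA and 0.4 mg/ml salmon testes DNA. Antibodies against each partner (one per run) detected binding, and scanned fluorescence was regression-normalized. Binding z-scores use the random background probes as reference.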
# [2] = tested on: PPARg:RXRa IVT, anti-PPARg (NR concentration 270 nM, RXRa partner concentration 90 nM)
# In short: as §1
# [3] = tested on: PPARg DBDmut:RXRa IVT, anti-PPARg (DBD mutation: PPARg1 K132A/R137A, NR concentration 270 nM, RXRa partner concentration 90 nM)
# In short: as §1
# [4] = tested on: PPARg DBDmut IVT, anti-PPARg (DBD mutation: PPARg1 K132A/R137A, NR concentration 270 nM)
# In short: as §1
# [5] = tested on: PPARg homodimer (NR concentration 180 nM)
# In short: as §1
# [6] = tested on: PXR:RXRa (NR concentration 270 nM, RXRa partner concentration 90 nM)
# In short: as §1
# [7] = tested on: PXR homodimer (NR concentration 270 nM)
# In short: as §1
# [8] = tested on: RARa:RXR (NR concentration 270 nM, RXRa partner concentration 90 nM)
# In short: as §1
# [9] = tested on: RARa homodimer (NR concentration 270 nM)
# In short: as §1
# [10] = tested on: RARb:RXRa (NR concentration 270 nM, RXRa partner concentration 90 nM)
# In short: as §1
# [11] = tested on: RARb homodimer (NR concentration 270 nM)
# In short: as §1
# [12] = tested on: RARg:RXRa (NR concentration 270 nM, RXRa partner concentration 90 nM)
# In short: as §1
# [13] = tested on: RARg homodimer (NR concentration 270 nM)
# In short: as §1
# [14] = tested on: RXRa DBDmut IVT, anti-RXR (DBD mutation: RXRa K156A/R161A, NR concentration 90 nM)
# In short: as §1
# [15] = tested on: RXRa homodimer (NR concentration 180 nM)
# In short: as §1
# [16] = tested on: THRa:RXRa (NR concentration 90 nM, RXRa partner concentration 90 nM)
# In short: as §1
# [17] = tested on: THRa homodimer (NR concentration 90 nM)
# In short: as §1
# [18] = tested on: VDR homodimer (NR concentration 270 nM)
# In short: as §1
Sequence,PBM binding z-score [1],PBM binding z-score [2],PBM binding z-score [3],PBM binding z-score [4],PBM binding z-score [5],PBM binding z-score [6],PBM binding z-score [7],PBM binding z-score [8],PBM binding z-score [9],PBM binding z-score [10],PBM binding z-score [11],PBM binding z-score [12],PBM binding z-score [13],PBM binding z-score [14],PBM binding z-score [15],PBM binding z-score [16],PBM binding z-score [17],PBM binding z-score [18]
ATCCCTAGGTAAAAGTTCAGTGAATCCCGAGGAT,-0.636,1.17,-0.0921,0.662,0.927,1.97,1.19,1.18,0.513,2.16,2.41,1.53,1.73,0.406,1.39,1.13,0.117,1.71
GCGACTGGGGCATCAGCAGATTACCATAACTTAA,4,2.69,0.0111,-0.326,-0.0673,-0.385,-0.328,-0.267,0.336,0.39,0.257,-0.0173,0.481,0.186,-0.143,-0.135,-0.286,-0.431
GAAACAGGGTCAGCTAGAGGCCAGAGTATGGAAA,2.53,3.11,0.33,-0.985,3.56,3.46,-0.0723,4.93,0.262,4.14,3.26,6.78,4.43,1.52,4.28,3.13,0.117,0.821
CCTAGTTGGTCAGGAGCTCACACACCGGATATGA,0.512,0.377,0.181,-0.1,0.317,-0.386,-0.151,-0.201,0.575,0.469,0.161,0.446,0.601,-0.0483,0.0648,-0.298,-0.103,0.545
